Measurements reported in ChEMBL document CHEMBL4513216, “Probing the Open Global Health Chemical Diversity Library for Multistage-Active Starting Points for Next-Generation Antimalarials” (ACS Infect Dis, 2020).
Among all 69,000 compounds or so, about 8,600 (12%) showed an effect of 50% or more. This is one part of a sample in which strong results are shown more often than they occur.

Test system: Plasmodium berghei
Assay: Screen against P. berghei liver stage (PbLuc), transformed with Luciferase, at 10uM
Assay type: functional, HepG2
Settings: tested at 10 uM

Row | SMILES | INHIBITION
1 | CC(=O)NCCNC(=O)CN1CCCC(Cn2cncn2)C1 (centres undefined) | 29.7%
2 | N#Cc1ccc(CN2CCN(Cc3ccncc3Cl)CC2=O)cc1 | 25.7%
3 | Cc1cc(NC(=O)NCC(c2ccccc2)N2CCOCC2)n(C)n1 (centres undefined) | -2.53%
4 | Cc1nccc(NCc2cc3n(n2)CCCN(S(C)(=O)=O)C3)n1 | 24.9%
5 | O=C(O)CNc1cc(-c2nccnc2N2CCCC2)c2cc[nH]c2n1 | 51.8%
6 | COc1cccc2cc(CNCc3ccnc(N4CCCCC4)c3)oc12 | -19.4%
7 | Cc1cnn(C2CN(Cc3nc(-c4ccccn4)no3)C2)c1 | 51.1%
8 | Cn1nccc1C(=O)N1Cc2ccccc2OC2(CCOCC2)C1 | 29.2%
9 | CC(C)[C@@H]1CN(c2ccc(F)cn2)C[C@H]1NS(C)(=O)=O | 30.9%
10 | N#Cc1cccnc1N1CCCC(CO)(Cc2cccc(Cl)c2)C1 (centres undefined) | -84%
11 | CN1CCOC(CNCC(=O)NCCc2ccc(F)cc2)C1 (centres undefined) | -2.27%
12 | CC(O)(CN1CCC(O)CC1)c1cccc(C(F)(F)F)c1 (centres undefined) | -37.7%
13 | Cc1nc(C)n(C2CCCN(C(=O)CCn3cncn3)C2)n1 (centres undefined) | 14.9%
14 | COCc1nc(C(=O)N2CCCC2c2cccc(C)c2)cs1 (centres undefined) | -23.8%
15 | CCN1CC2(CCC1=O)CCN(C(=O)c1ccc(C)cc1O)CC2 | 18.6%
16 | COCCOC(=O)N1CC2=CC(C)(C)COc3ccc(OC)c(c32)C1 | -3.5%
17 | O=C(Nc1cc(C(F)(F)F)c[nH]c1=O)C1CCCCN1 (centres undefined) | -5.51%
18 | O=C(NCCc1coc(-c2ccc(F)cc2)n1)NC1CC1 | 0.914%
19 | COc1ccccc1CN1CCC(Cc2cnc(CN(C)C)cn2)CC1 | 8.12%
20 | CCOc1cc(CN(C)CCCC#N)ccc1OC(F)F | 75.2%
21 | Cc1nc(C2CCCN2CC(=O)NCCc2ccc(Cl)cc2)no1 (centres undefined) | 44.1%
22 | CN(C)S(=O)(=O)N1CC[C@]2(C[C@H](OCc3ccccn3)CO2)C1 | 57.1%

Row | SMILES | INHIBITION
23 | O=C1CSC(c2ccsc2)c2sccc2N1 (centres undefined) | 20.5%
24 | Cc1nc(CN2CCN(C(C)c3nc(C4CC4)no3)CC2)oc1C (centres undefined) | 4.75%
25 | Cc1noc(C)c1CNc1cccc(C(=O)N2CCCC(O)C2)c1 (centres undefined) | 20.6%
26 | O=C(NC[C@H]1OC[C@@H]2CCN(Cc3ccco3)C[C@@H]21)c1ccsc1 | 23.5%
27 | CN1CCO[C@@H]2CN(C(=O)NCc3cccc(F)c3)CC[C@@H]2C1 | 17.7%
28 | CNC(=O)[C@H]1C[C@@H]2CN(Cc3c(C)noc3C)C[C@@H]2N1C(C)=O | 22.2%
29 | CCc1c(C)[nH]c2cc(C3CCN(Cc4ccncc4C)C3)nn2c1=O (centres undefined) | 38.8%
30 | C[C@@H]1CN(C2CCN(Cc3cnc(-c4cccs4)nc3)CC2)C[C@H](C)O1 | 63.7%
31 | C=C(C)CN1CCN(Cc2cnc(OC)nc2)CC1 | 25.6%
32 | O=C(CN(Cc1ccccc1)CC1CCOCC1)NC(=O)NC1CC1 | 55.1%
33 | CN1CC(c2cc(O)nc(NCc3cccc(F)c3)n2)CC1=O (centres undefined) | -34.6%
34 | Cc1nn(C)c(C)c1C(=O)N1CCN(C(=O)CCC2CCCCC2)CC1 | 28.7%
35 | Cc1nn(C)c(C)c1NC(=O)c1cccc(CN2C[C@H]3CC[C@@H](C2)N3)c1 | 16%
36 | CCNC(=O)N(C)CCCc1n[nH]c(N)c1C#N | 40.9%
37 | Cc1cc(C(=O)NCC2CCS(=O)(=O)C2)ccc1NC(=O)c1ccco1 (centres undefined) | 40.2%
38 | Cc1nc(CN2CCC23CCN(Cc2ccoc2)CC3)cs1 | 26.7%
39 | NC(=O)C1CN(C(=O)Nc2ccccc2-c2cccs2)CCO1 (centres undefined) | 57.2%
40 | O=C(NC1CC1)c1nc(COc2ccc3c(c2)OCO3)no1 | 35.1%
41 | CCC1CN(C(=O)c2csc3nc(-c4ccc(Cl)cc4)cn23)CCN1 (centres undefined) | 56.1%
42 | CC(C)c1noc(C[S+]([O-])CC(=O)Nc2cc(F)ccc2F)n1 (centres undefined) | 56.3%
43 | CC(C)CC(c1nc(-c2cnn(C)c2)no1)N1CCCCC1=O (centres undefined) | 38.7%
44 | CC(Nc1ncnc2c1NC(=O)CN2)c1ccc2c(c1)OCO2 (centres undefined) | 48.2%

Row | SMILES | INHIBITION
45 | Cc1ccn(CC(=O)Nc2cc(-c3ccncc3)[nH]n2)n1 | 39.6%
46 | Fc1cnc(N2CCCC3(COCCN(c4nccs4)C3)C2)nc1 (centres undefined) | 29.4%
47 | Cc1cc(N(C)CCCn2cccn2)nc(-c2cccnc2)n1 | -37.2%
48 | Cc1nnc(N2CC[C@H]3C[C@H](C(=O)N(C)C)O[C@@H]3C2)s1 | 88.2%
49 | COc1cccc(CN(C)C(=O)c2ccc(NC(C)=O)s2)c1OC | 61.1%
50 | Cn1cc(-c2cnc(N3CCOCC3)nc2)cc1C(=O)N1CCCC1 | -50.9%
51 | Cc1ncsc1CCN(C)C(=O)CN1CC2(CCNCC2)OC1=O | -5.52%
52 | C=C(C)CN1CCCC(CNS(C)(=O)=O)C1 (centres undefined) | 12%
53 | Cc1cc(CNC(=O)N2CCN(c3ccccc3)CC2)no1 | 14.2%
54 | CC(C(=O)N1CCCN(Cc2ccc(C#N)cc2)CC1)n1cncn1 (centres undefined) | 27.65%
55 | O=C(COCc1ccccc1)NCc1ccc(O)c(F)c1 | -7.93%
56 | CC(C)Cc1cc(C(=O)NCCc2ccc(S(C)(=O)=O)cc2)[nH]n1 | 8.69%
57 | Cc1ccc(-n2ccnc2-c2cn(C3CCNCC3)nn2)c(Cl)c1 | 45.8%
58 | CN1CCN(CCCNC(=O)c2nc3ccccc3c(=O)[nH]2)CC1 | 24.2%
59 | CCc1ccccc1CN1CCC(N2CCCC2=O)CC1 | -0.87%
60 | c1cncc(N2CCOCC3(CCCN(Cc4cccs4)C3)C2)c1 (centres undefined) | 59.1%
61 | COc1ccccc1C(=O)N(C)Cc1nnc2ccccn12 | -81.1%
62 | COc1ccc(Br)cc1CN(C)C(C)c1nc(C(C)C)no1 (centres undefined) | 3.73%
63 | N#Cc1c(N)nc2c(c1C1CCOC1)CCc1cc(O)ccc1-2 (centres undefined) | -3.12%
64 | Cc1nc(C)n(C2CCCN(C(=O)c3ccc(CN(C)C)cc3)C2)n1 (centres undefined) | 5.45%
65 | FC(F)(F)c1ccnc(N2CCCCCC2)c1 | -6.52%
66 | CCOCC(O)CN1CCN(C(=O)c2ccccc2F)CC1 (centres undefined) | -35.7%

Row | SMILES | INHIBITION
67 | N#Cc1c(C2CC2)cc(-c2ccc(F)c(F)c2)nc1N | -42.8%
68 | CSc1ccc(C2SCC(=O)Nc3c2c(=O)[nH]n3C2CCOCC2)cc1 (centres undefined) | 52.1%
69 | Cc1cccc(CO[C@@H]2CO[C@@]3(CCN(S(=O)(=O)N(C)C)C3)C2)n1 | 63.5%
70 | Cc1nn(C(C)C)c2cnn(CC(=O)N3CCN(C)CC3)c12 | 21.7%
71 | O=C(Cn1c(=O)oc2ccccc21)N1Cc2cnn(CCO)c2C1 | 13.7%
72 | c1nnc(Nc2cncc(C3CCCN3CC3CC3)n2)s1 (centres undefined) | 11.8%
73 | CNc1nc(N2CCN(C)C(CCO)C2)nc2c1CCC2 (centres undefined) | 23.5%
74 | O=C1c2ncccc2C(CCO)N1Cc1ccccc1 (centres undefined) | 2.55%
75 | CC(C)N(Cc1ccccn1)C(=O)CN(C)C(=O)c1cccs1 | 12.3%
76 | CC(C)Oc1ncccc1CNC(=O)N1CCOCC1 | 65.6%
77 | CC(Cn1ccnc1)NC(=O)N1CCN(Cc2cccs2)CC1 (centres undefined) | 49.1%
78 | COC(=O)CCN(CC1CCOC1)C1CC1 (centres undefined) | 43.9%
79 | O=C(c1c[nH]cn1)N1CCC(F)(F)C2(CCN(c3ncccn3)C2)C1 (centres undefined) | 2.41%
80 | CC(NC(=O)NCC1(c2ccc(F)cc2)CC1)c1nncn1C (centres undefined) | 31.9%
81 | O=C(NCC1CC1)c1nnc2ccc(Cl)cc2n1 | 5.21%
82 | CC(C)c1cc(N[C@@H](CO)C(N)=O)n2nccc2n1 | 42.3%
83 | c1cncc(-c2ccc3c(c2)C2(CCNCC2)CC3)c1 | 27.5%
84 | CC(=O)Nc1ccc(C(=O)N(C)Cc2cccc(F)c2)s1 | 39.7%
85 | O=C(c1ccccn1)N1C[C@@H](OCc2cccnc2)[C@H]2OCCC[C@@H]21 | -21.1%
86 | Cn1cc2c(n1)C(CNCc1ccco1)OCC2 (centres undefined) | 15.4%
87 | Cc1ccc(C(NC(=O)CCCN2CCCCC2)C(=O)O)cc1 (centres undefined) | -18.9%
88 | CSc1ncccc1C(=O)N1C[C@@H]2CC[C@H]1CN(C(=O)N(C)C)C2 | 30.3%

Row | SMILES | INHIBITION
89 | Cn1nnc(NCc2ccccc2OCc2ccc(Cl)cc2)n1 | 4.07%
90 | COCCN1C(=O)[C@]2(CC[C@@H]3CN(C(=O)NCC(C)C)C[C@@H]32)N=C1C | 18.1%
91 | COc1ccc(NC(=O)NCCCn2nc3ccccn3c2=O)cc1 | 16.8%
92 | Cc1nnc2n1CCN(C(=O)c1cc(Cl)c(Br)[nH]1)C2 | -33.32%
93 | O=c1c(S(=O)(=O)N2CCCC2)cccn1Cc1ccc(F)cc1Cl | 24.2%
94 | COc1ccc(CNC(=O)CCCc2nnc3ccc(OC)nn23)cc1 | 8.99%
95 | CC(C)(C)c1nnc(CN(Cc2cccs2)CC2CCCO2)o1 (centres undefined) | 44%
96 | CCCN1CCC(CC(=O)N(C)C(C)c2cncs2)CC1 (centres undefined) | 6.33%
97 | CO[C@H]1CO[C@@]2(CCCN(C(=O)C3CC=CC3)C2)C1 | 22.2%
98 | CO[C@H]1CN(C(=O)c2ccc3oc(C)cc3c2)C[C@@]12CCCO2 | 63.4%
99 | CS(=O)(=O)N1CCCC12CCN(Cc1nccs1)C2 (centres undefined) | -0.804%
100 | O=C(CCN1CCOC1=O)N(Cc1ccncc1)CC1CCCO1 (centres undefined) | 15.7%
101 | COCC(C)N1CCc2onc(-c3ccc(F)c(F)c3)c2C1 (centres undefined) | 16.7%
102 | CCCc1n[nH]c(C2CN(C(=O)c3cc4c(s3)CCC4)CCO2)n1 (centres undefined) | 33.8%
103 | CCS(=O)(=O)N1CCCC2(CCCN2Cc2cccc(Cl)c2)C1 (centres undefined) | -14.3%
104 | Cc1cccc(CN2CCCC2c2cccc(CCC(=O)O)n2)c1 (centres undefined) | 51.5%
105 | CCN1C[C@@H]2C[C@H](C(=O)NCc3cccnc3)[C@H](C1)O2 | 50%
106 | O=C(CC1CC1)NCc1cn2c(n1)CN(Cc1cccnc1)CC2 | 33.4%
107 | OCc1c(Cl)ncn1-c1ccc(F)cc1 | 52.8%
108 | COc1cc(CN2CCC3(CC2)[C@H](O)C[C@@H]3OCCO)ccc1F | 51.1%
109 | Cc1ccc(C(=O)N2CCCN(Cc3cccs3)CC2)n1C | 6.683%
